Screens from PubChem BioAssay.
In the library only some 2.4% were active in any assay of this set; here they are far more common.
POLB inh – inhibitors of human DNA polymerase beta. P06746. Pol beta primer extension/strand displacement, fluorescence kinetic. Potency, µM (top dose mostly 114 µM), without a hit: at the top dose activity change, negative = inhibition, actives largely listed as inhibitors. actives 1.3% (n = 340,000); also: % is scaled to controls: 0 for no effect and ±100 for the full control effect
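10 nM enzyme + cpd, 15 min RT; start with substrate 50 nM final; read 0 min and after 10 min RT. Corrected, normalized data; 4-parameter Hill curve fit.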
POLH inh – inhibitors of human DNA polymerase eta; Q9Y253; recombinant Pol eta, fluorescent DNA replication assay; Potency, µM (highest dose often 114 µM), inactives show top-dose activity change, negative = inhibition, actives largely listed as inhibitors; actives 1.2% (n = 390,000); also: % is scaled to controls: 0 for no effect and ±100 for the full control effect
Target sequence (Q9Y253 whole entry, looked up): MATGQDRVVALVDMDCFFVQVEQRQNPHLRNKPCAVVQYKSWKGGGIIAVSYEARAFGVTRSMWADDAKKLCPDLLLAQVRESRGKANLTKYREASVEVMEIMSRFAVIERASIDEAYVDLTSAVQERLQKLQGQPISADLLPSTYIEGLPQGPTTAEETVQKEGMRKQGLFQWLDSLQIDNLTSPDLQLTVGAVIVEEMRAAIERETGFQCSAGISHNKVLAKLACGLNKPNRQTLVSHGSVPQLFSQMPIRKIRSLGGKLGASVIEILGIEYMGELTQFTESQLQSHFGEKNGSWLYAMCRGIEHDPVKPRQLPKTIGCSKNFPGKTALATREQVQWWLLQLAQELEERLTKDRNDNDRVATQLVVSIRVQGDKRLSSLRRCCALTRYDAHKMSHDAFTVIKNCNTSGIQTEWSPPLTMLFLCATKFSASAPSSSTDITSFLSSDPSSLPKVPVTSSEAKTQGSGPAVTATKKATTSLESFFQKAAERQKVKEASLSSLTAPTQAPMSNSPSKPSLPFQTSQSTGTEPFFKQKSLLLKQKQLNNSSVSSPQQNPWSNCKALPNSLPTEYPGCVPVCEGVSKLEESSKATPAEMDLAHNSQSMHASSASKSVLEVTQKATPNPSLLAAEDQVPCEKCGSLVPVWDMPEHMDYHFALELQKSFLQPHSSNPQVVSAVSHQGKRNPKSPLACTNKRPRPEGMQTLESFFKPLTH
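Fluorescent replication assay: 50 nM final substrate added after a 15 min room-temperature compound preincubation with 10 nM enzyme. Signal taken at 0 min and again at 10 min.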
WRN helicase inh – WRN helicase (human) inhibition | Q14191 | WRN helicase unwinding, fluorescent forked duplex, kinetic | Potency, µM (doses to about 114 µM), without a hit: at the highest dose activity change, negative = inhibition, most hits filed as inhibitors | actives 0.46% (n = 360,000) | AID 651768; also: % is scaled to controls: 0 for no effect and ±100 for the full control effect; nearly all actives have a fitted effect of over 55% in size
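Kinetic red-fluorescence monitoring (525/598 nm) tracks WRN helicase activity after 100 nM fluorophore-quencher forked duplex and 2 mM ATP are added to 20 nM enzyme pretreated 15 min at room temperature with compound.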
POLI inh – inhibitors of human DNA polymerase iota; Q9UNA4; Pol iota fluorescent replication assay, 10 min; Potency, µM (doses to about 115 µM), without a hit: at the highest dose activity, negative = inhibition, usual class: inhibitors; actives 1% (n = 390,000); AID 588590
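Pol iota at 10 nM preincubated 15 min with compounds at room temperature; reaction started with fluorescent substrate, 50 nM final. Fluorescence read kinetically at 0 and 10 min; buffer-only wells as negative control.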
FEN1 inh – blocks human flap endonuclease 1; actives 0.35% (n = 390,000); Potency, µM (titrated, usually from 114 µM), for inactives: at the highest dose activity change, negative = inhibition, most hits filed as inhibitors; Recombinant FEN1 flap cleavage, fluorescence, 15 min; AID 588795; also: % is scaled to controls: 0 for no effect and ±100 for the full control effect; nearly all actives have a fitted effect of over 65% in size
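FEN1 at 10 nM, compound pretreatment for 15 min (room temperature), 50 nM final substrate to initiate; endpoint reads at 0 and 15 min; DMSO-only plates used as vehicle background.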
POLK inh – blocks human DNA polymerase kappa activity; purified Pol kappa, fluorescent DNA synthesis assay, 10 min; Potency, µM (doses to about 107 µM), for the others: at the highest dose activity, negative = inhibition, actives largely listed as inhibitors; actives 0.53% (n = 400,000); AID 588579; also: % is scaled to controls: 0 for no effect and ±100 for the full control effect
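10 nM Pol kappa preincubated 15 min at room temperature with compounds, then reaction started with substrate at 50 nM final. Fluorescence read kinetically at 0 and 10 min; buffer-only wells served as negative control.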
The depositor's hits bear a star; ? = inconclusive; · = no result given; [ ] = remark or other dose. Calls follow the shape of the dose curve; as a rule, active = well fitted curve in the direction sought with a large enough effect; inconclusive = small, poorly fitted or top-dose-only effect, or another doubt; inactive = no such curve, though single readings can be large; an effect the other way counts as inactive or inconclusive. Potency is read from the fitted curve at half-maximal effect.

SMILES	POLB inh	POLH inh	WRN helicase inh	POLI inh	FEN1 inh	POLK inh
CC(=O)[C@H]1CC[C@H]2[C@@H]3C=CC4=CC(=O)CC[C@@]4(C)[C@H]3CC[C@]12C	·	·	·	·	·	-2.7%[19.4 µM]
CN(Cc1ccccc1)c1ccc(/C=C/c2nc3ccccc3s2)cc1	·	·	·	89.1µM*	35.5µM*	25.1µM*
CC(C)c1ccc(NC(=O)Cn2cc(S(=O)(=O)Cc3ccccc3Cl)c3ccccc32)cc1	6.6%	-7.2%	·	-22.9%	-20.6%	-7.3%
Fc1cccc(Nc2nc(-c3ccncc3)nc3ccccc23)c1	12.6µM*	14.1µM*	?	?	12.2%	-22.5%
COc1cccc(NS(=O)(=O)c2ccc(S(=O)(=O)N3CCCC3)cc2)c1	·	-10.5%	-4.3%	8.3%	-0.4%	12.4%
Cc1ccc2oc(-c3ccc(C)c(NC(=O)/C=C/c4ccco4)c3)nc2c1	8.2%	?	·	?	-17.1%	-20.1%
CCCCCCC[n+]1ccc(/C=C/c2c(C)[nH]c3ccccc23)c2ccccc21	·	·	·	79.4µM*	44.7µM*	?
N=c1c(C(=O)NCc2ccco2)cc2c(=O)n3ccccc3nc2n1CC1CCCO1 (stereo not drawn)	·	?	-27.2%	?	-17.3%	-8.3%
COc1ccc(OC)c(/C=c2\sc3nc(-c4cccs4)nn3c2=O)c1	?	?	-12.8%	21.0%	-8.2%	-11.0%
O=C(O)CCc1ccc(-c2cccs2)n1-c1ccc(C(=O)O)cc1	?	31.6µM*	-8.4%[57.1 µM]	?	-13.5%	?
COC(=O)c1ccccc1-c1ccc(C(c2c(C)[nH][nH]c2=O)c2c(C)[nH][nH]c2=O)o1	8.8%	?	-17.3%	7.94µM*	-3.2%	-7.1%
COCCn1c(N)c(C(=O)OCc2ccccc2)c2nc3ccccc3nc21	12.0%	-8.2%	-14.2%[57.1 µM]	20µM*	-23.8%	-13.2%
COc1cc(OC)c(NC(=O)CN2C(=O)CCn3nc(-c4cccn4C)cc32)cc1Cl	9.0%	?	·	41.0%	-6.1%	-13.0%[60.1 µM]
O=C(CN1C(=O)/C(=C/c2ccco2)SC1=S)Nc1ccc(O)c(C(=O)O)c1	10µM*	?	-1.5%	-41.4%	?	?
COc1ccc2c(c1)NC(c1ccc(OCC(C)C)cc1)=NC(c1ccncc1)=N2	6.1%	-7.9%	·	29.3%	-5.2%	-15.1%
CCCCCCN(CCCCCC)C(=O)Cc1c(-c2ccc(Cl)cc2)[nH]c2ccc(Cl)cc12	·	·	·	·	·	7.4%[19.4 µM]
CCn1c(C)nc2cc(C(=O)N/N=C(\C)c3ccc(N4CCOCC4)cc3)ccc21	-10.2%	-14.1%	-4.9%	-13.0%	-8.7%	-16.8%
N#CC1=C(N)Oc2n[nH]c(-c3ccccc3)c2C1c1cccnc1 (stereo not drawn)	-16.6%	7.8%	-8.7%	?	-1.0%	-1.9%
CCC(Sc1nc2ccncc2[nH]1)C(=O)Nc1ccc(F)cc1 (stereo not drawn)	-9.3%	-9.4%	·	-0.1%	17.8%	-5.9%
O=C(Cn1ncc2c3ccccc3n(Cc3cccc(Cl)c3)c2c1=O)N1CCCCCC1	25.1µM*	-19.9%	·	?	8.1%	-25.0%
C[n+]1c(-c2ccccc2)cc2c(=Cc3ccc([N+](=O)[O-])cc3)c3ccccc3n21	·	6.8%	?	50.1µM*	-19.4%	-3.2%
CCOC(=O)c1sc2ccccc2c1S(=O)(=O)N1CCN(c2cccc(C)c2)C(C)C1 (stereo not drawn)	2.0%	-12.8%	·	23.7%	8.5%	-2.2%
Cc1ccc(NC(=O)C2CCCN(c3nnc(C)c4c(C)n(-c5ccccc5)nc34)C2)c(Cl)c1 (stereo not drawn)	-0.8%	-2.8%	·	24.2%	0.5%	-15.1%
CC(C)CN1CC[C@@]2(CCCN(C(=O)c3cnccn3)C2)C1	·	·	·	·	·	0.5%[60.1 µM]
CCc1ccc(NC(=O)c2sc3nc(C)cc(C)c3c2NC(=O)c2ccccc2OC)cc1	-1.1%	-5.4%	·	24.0%	11.6%	-6.0%
SMILES	POLB inh	POLH inh	WRN helicase inh	POLI inh	FEN1 inh	POLK inh
CNC(=O)CSc1nnc(-c2ccco2)n1-c1ccccc1	?	-21.2%	9.3%	7.6%	-3.6%	3.5%
O=C(O)c1ccc(CN2C(=O)c3cccc4c([N+](=O)[O-])ccc(c34)C2=O)cc1	?	22.4µM*	8.2%	?	-8.1%	-5.8%
O=S(=O)(Nc1cc2nc3ccccc3nc2n1Cc1ccccc1)c1ccc(Cl)cc1	?	79.4µM*	?	10µM*	-9.9%	-34.1%
S=c1[nH]nc(-c2cc(-c3ccccc3)n[nH]2)n1/N=C/c1ccc(Cl)c(Cl)c1	22.4µM*	?	35.5µM*	?	?	?
COc1ccccc1/C=C/C1=NC(=C\C=C/c2ccccc2)/C(=O)O1	20µM*	?	-25.0%	?	-15.6%	-14.3%[60.1 µM]
O=C(CC1N=C2c3ccccc3N=C(SCc3ccc(Cl)cc3)N2C1=O)NCc1ccco1 (stereo not drawn)	?	79.4µM*	-3.5%[11.6 µM]	?	-14.2%	?
CCCCN1C(=O)C(NC(C)=O)c2cc(Br)ccc21 (stereo not drawn)	-2.2%	-9.6%	-3.0%	6.0%	-14.9%	-5.3%
CCS(=O)(=O)N1Cc2ccccc2CC1C(=O)Nc1nnc(SCc2c(Cl)cccc2Cl)s1 (stereo not drawn)	28.6%	-2.4%	-29.7%	9.4%	-14.7%	-17.6%
Cc1c(C)c2cc(Cl)c(O)c(CN(C)C)c2oc1=O	5.6%	-0.9%	-0.6%	0.2%	3.2%	-8.1%
CCOc1ccc(NC(=O)CCS(=O)(=O)c2ccc(Br)s2)cc1	28.2µM*	?	·	8.0%	-3.7%	-27.8%
O=C(COC(=O)CCC1CCCC1)Nc1nc2c(F)c(F)c(F)cc2s1	1.3%[57.1 µM]	-11.6%	-3.8%	0.1%	-16.2%	0.0%
CCn1c(C)c(CS(=O)(=O)c2ccccc2)[nH]c1=O	60.4%	3.9%	17.8µM*	?	8.8%	-5.4%
CSCC[C@H](NC(=O)[C@H](Cc1ccccc1)NC(=O)[C@H](Cc1cnc[nH]1)NC(=O)CNC(=O)[C@@H](NC(=O)[C@H](C)NC(=O)[C@H](Cc1c[nH]c2ccccc12)NC(=O)[C@H](CC(C)C)NC(=O)[C@H](CC(N)=O)NC(=O)CN)[C@@H](C)O)C(N)=O	·	·	·	·	·	15.8%[60.1 µM]
CCCc1cc(=O)[nH]c(SCC(=O)Nc2c(C)cccc2C)n1	0.9%	-2.0%	-0.3%	?	6.7%	-5.3%
CCOc1ccc(NC(=O)CSc2nccn2-c2cccc(C)c2C)cc1	-0.4%	-16.0%	·	24.9%	-8.8%	-5.5%[60.1 µM]
COc1ccc(CNc2nc(-c3cccc(C#N)c3)nc3ccccc23)c(OC)c1	·	·	·	·	·	-3.7%[60.1 µM]
O=C(Cc1n[nH]c(=O)[nH]c1=O)N/N=C/c1cccc(Cl)c1	-0.1%	-15.3%	-5.7%	89.1µM*	-3.2%	?
CCCCCn1c(C)c2c(OCC)cccc(=O)c2c1C	0.7%	-26.0%	-3.1%	?	-3.4%	-18.2%
CC1(C)CCC2=C(O1)c1ccccc1C(=O)C2=O	-0.2%[57.1 µM]	22.4µM*	·	7.94µM*	?	-1.5%[60.1 µM]
CC(C)Oc1ccc(C(=O)N/N=C/c2ccc(-c3ccc(S(=O)(=O)Nc4ncccn4)cc3)o2)cc1	1.2%	2.82µM*	50.1µM*	?	79.4µM*	44.7µM*
O=C(Nc1cccc([N+](=O)[O-])c1)c1ccc2ccccc2c1O	39.8µM*	-3.0%	4.0%	2.1%	14.2%	-11.8%
